107 sequences from PubChem BioAssay AID1508600 (Functional Genomics Laboratory (NCATS/FGL), 2020) can be followed below.

About 3,700 (7%) of roughly 53,000 sequences were called active.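 How the source made its calls: active means gene knockdowns whose robust z-score for IL-1 alpha signal is at least 2 or at most -2, so actives lie on both sides; inactive means the rest.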 The entries come from a sample that favours actives as a whole.

The nature of the assay: Components of the Cytosolic LPS Sensing Pathway: Gene Identification via Genome-wide siRNA Screen.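 Further: robust z of the log signal after scaling to non-targeting control siRNA wells of the plate.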 The conditions noted are these: RAW264.7 macrophages, IL-1a HTRF, actives lie on both sides, screened at 100 nM (by protocol), cells primed 5 h with Pam3CSK4 first. An outline of the steps: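 RAW264.7 mouse macrophages reverse-transfected with single siRNAs (100 nM final) for 48h, primed with Pam3CSK4 for 5 hours, then transfected with LipidA for 24 hour. Supernatant IL-1a read by HTRF; values normalized to negative-control median, log-transformed robust z-scores.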
As for GGAGAAGGGCUUUUCUGUUTT against Gbp5, the z-score was -0.729 (inactive).
The result for GGCCUGUAUUCUGCUCUGUTT against Olfr341 reads 0.0576 (inactive).
For CGGCCUGACAUCAACCUUGTT against Fam193b the value was -0.915 (inactive).
As for GGACAUUGUUGUCCAAACUTT against Sptb, the z-score was -2.24 (active).
Regarding GGAACAAGUAAAAUUCGUCTT against Tssk2, the z-score is 1.71 (inactive).
The result for GGACACCAUGCCACAGACATT against Hlx reads -1.43 (inactive).
The result for GGUAUUCUUUGAAGAAAACTT against Tbc1d14 reads 1.17 (inactive); that for GGUUUGUGUCUAAGGAAUUTT against Klhdc7a, -0.203 (inactive).
For GCCUUACUGACUCGUGUCCTT against Ccp110, the z-score is -2.33 (active).
As for GGAGAGCUGCAUCAAAAAGTT against Prdm16, the z-score is 0.545 (inactive).
As for GCCUAAGAACGAUGACACUTT against Surf2, the z-score is 0.179 (inactive).
Regarding CCCUAGUGAUAAGGAAUGCTT against Cxcl9, the z-score is 0.228 (inactive).
The result for CGAAGAGAGCUGCAUUAAATT against BC049715 reads -1.37 (inactive); that for GCAGUUGUCACUGGCAAGUTT against Aqp2, 2.21 (active); that for GCCUGAUAUCAACAUAGGATT against Pth2r, 0.802 (inactive).
On to GGAUUGGGUUACAUACAGATT against Scgb2b2, for which the z-score is -0.0731 (inactive).
For GGAACAUUUCUGGAUUGUUTT against Muc1 the value was -0.503 (inactive); for GGAAAACGAGUCAAACUCATT against Lnx2, 3.4 (active); for GGAUAAGAUAAUGUCUGUGTT against Olfr716, -1.73 (inactive).
For GGAGGACUUAGAGAGUAUGTT against Ctdp1 the value was -0.595 (inactive); for GGCACUGUUCGGCAAGAAGTT against Trappc5, -2.1 (active); for GGCCAUCAGAGCUACACUUTT against Gpa33, 0.806 (inactive).
With GGUAUUCACACUGAAGCCCTT against H2-DMa, the z-score is 0.108 (inactive).
GGAGAACCAGAUCCUGAUCTT against Mypop: the z-score is 0.511 (inactive).
Take GGAUGAAUCUGAAGAUUCCTT against Nol3: the z-score is 0.113 (inactive).
For CCACCUGAAUCAUUACUCATT against Rdh19 the value was -3.29 (active).
For the sequence GUUUGGCCGAGUUCAUUUCTT against Pigu, the z-score was 0.759 (inactive).
As to GGAGAAGAGCAGAAUAUGCTT against Baz1a, the z-score was -1.48 (inactive).
The result for GCAAUACGAAGGCGAAAGCTT against P3h4 reads -1.68 (inactive); that for GGUUCACCUGGAUUCUGCATT against Clasrp, -2.1 (active).
The result for CGUCCUGUCGCUGAUUAAATT against Tcl1 reads 0.323 (inactive); that for GCAACUGUUACUUCUCAACTT against Lrif1, 0.598 (inactive); that for CCUGAACAUAAAGUUUACUTT against Catsper4, 0.209 (inactive).
GGUAAAGUGAACUGUACCUTT against Vstm5: the z-score was 0.843 (inactive).
The result for GGUACGAGAACAACUGACUTT against Acot3 reads 0.269 (inactive).
The result for CCUAUUUGUAGGUGAUGUUTT against B3gnt7 reads -0.445 (inactive).
Take GGCUAUGGCUUUUGUAUGUTT against Arpin: the z-score is -0.0747 (inactive).
For GGCUAAUGUAUCGUCUGAGTT against Asb16 the value was 3.06 (active); for GGGCAAGGAGACAGAAUUCTT against Fgf18, 0.927 (inactive); for CCAGGAUUCCGACUGAAUCTT against Oscp1, -0.367 (inactive).
The result for CCAUCAGUUUCAUUAUUGGTT against Fpr-rs6 reads -0.605 (inactive); that for GGAGUACUGGGCAUAUAAATT against Slc29a3, -0.324 (inactive).
The result for GGAACAGAAAACCAUAUAATT against Snx29 reads -2.54 (active); that for GCUUUUCAUACCUGUUUCCTT against 9930111J21Rik2, -0.227 (inactive).
On to CGAUGGUGAUUAUCUAAAATT against Tm4sf4, for which the z-score was -0.0694 (inactive).
The result for CCUAAAAUACUUUACCGGGTT against Bckdhb reads -0.025 (inactive); that for GGCCAAAAGUAUGAAAGUATT against Tspan1, 0.45 (inactive); that for “GGAGAUUCAUCGCUACCUUTT against Ccna1”, 2.46 (active).
On to GGAUUCACGAGCAUAAGCUTT against 1700020D05Rik, for which the z-score is -1.31 (inactive).
The result for CCAUACAAUAAGAGUGCUATT against Clec4a4 reads 0.936 (inactive); that for GCGCACAAGCCUUACUAAATT against Zfp560, 0.0854 (inactive); that for GGAGAAGAAAGAAAAGCUUTT against Nusap1, -1.74 (inactive).
In the case of GGUGUUUGUUUCUAACUUCTT against Glcci1, the z-score was -0.434 (inactive).
For “GGCACUUUGUGGCAAAUCUTT against Pcdhb1” the value was 0.742 (inactive); for CCAACCAGACUUAUUUAAUTT against Zfp37, 1.61 (inactive).
Take GGCUUUCAAGAGCAAUCCCTT against Man2b2: the z-score is -2.21 (active).
Consider GGGAUCAAAACAUACUGUGTT against Klra4, for which the z-score is 0.0891 (inactive).
With GCAUGGACAGUUAUGUAUATT against Slc5a6, the z-score was -0.207 (inactive).
As for “GGGCAUCACUUGUAAUUAATT against Bcl10”, the z-score was -2.06 (active).
For GGACCGGUGUCUAAUCAGCTT against Capn10, the z-score was 1.75 (inactive).
As to “GGAAAGUGAUGUCACAAAATT against G3bp1”, the z-score is 1.31 (inactive).
For CGUUAAAUGGCAGUACAGATT against Qk the value was 0.388 (inactive); for GGAAAAGGUUAAACUUUGATT against Cenpc1, 0.165 (inactive); for GGCCCAUAUUUUAUUACCGTT against Galns, -1.84 (inactive).
The result for GCACCAAUUCCCUAACUGGTT against Fam102a reads 0.244 (inactive).
Take GCCAAAUGUGCGUCAUCUATT against Zdhhc25: the z-score is -2.54 (active).
For GGUGGAUGAGUUGUUCCUUTT against Adck5 the value was 0.637 (inactive); for GUUAUUUGUAUGGUGAGAUTT against Hpcal1, -1.06 (inactive); for GGAAUUCUUAGCCAAUGCCTT against Gas2l1, 0.396 (inactive).
For GGCUCCUCAUUACCUCUACTT against Rrp7a the value was 0.233 (inactive); for GCAGGAUUUUCACCAACAGTT against Gh, -0.215 (inactive).
Consider GGCAGUGAUGUUUCUCUCGTT against Tmem198b, for which the z-score was 0.152 (inactive).
With GGAUCUUUUCAGGUUCUAATT against Olfr659, the z-score was 0.377 (inactive).
The result for GGGCCAAGAAAACCUACACTT against Cyp11b2 reads 2.63 (active); that for GGCCAUUGUUACUGGAAAATT against Elmo2, -0.353 (inactive); that for GGAUGAAAUCGCCAUAUGUTT against Snrnp48, -1.89 (inactive).
Turning to GCCUAUUUCCGUGAACCCGTT against Mgmt, the z-score is -1.04 (inactive).
For UCCAUACUACUCAUCAAAUTT against Olfr68 the value was 3.78 (active); for GUGGUUGAACGGGAAUUUGTT against Gm11487, 0.542 (inactive); for “AGUGUAACUGCAGAAGCCUTT against Olfr207”, -1.3 (inactive).
The result for GGCGAAGGAGAAGAAUUAATT against Rhox5 reads 0.352 (inactive).
Consider GGGACAGUACAGAGUGCUGTT against Hmx1, for which the z-score is 0.755 (inactive).
For GGAGUGGUGUGUCAUUGAUTT against Impact the value was -0.663 (inactive).
As to GGAUCUAAAGCUUGAACCUTT against Pheta1, the z-score was 1.24 (inactive).
For “GGUUGAUCUAAUGAUUGUGTT against Ccdc34”, the z-score is 2.5 (active).
For the sequence CCCUAUUGAUUCAACUUGGTT against Samt4, the z-score was 0.253 (inactive).
Regarding GCAUCCACCUCAACGAUAUTT against Dlg3, the z-score was -1.33 (inactive).
For GGCUUCCUCAUCGAUAUAATT against Ccnh the value was 0.21 (inactive); for GGAAAUUCACAAACAUGGATT against Gins3, -1.76 (inactive); for GCAGAAAGCACACUCCUACTT against Psors1c2, -2.02 (active).
On to GGAUUUGAAAUAGGAAUAGTT against Sh3yl1, for which the z-score is 0.689 (inactive).
The result for GGUCACUCAAAGAAUUAUGTT against Srr reads -1.05 (inactive); that for GCAACUCAGAAUGUAGUGUTT against Gnai1, 0.298 (inactive); that for GCAUCCCGACUACAAGUACTT against Sox21, -2.06 (active).
The result for GCGAUGAUGUGCUUAUGUCTT against Zfp341 reads 0.735 (inactive); that for GGUCAAUGUGAUUGAGGAUTT against Acap1, 0.869 (inactive); that for GGGCAAGACUUAAUUUUGGTT against Dppa1, -0.36 (inactive).
For GCAAACUCGGACUUUCAAATT against Lamtor3 the value was 0.443 (inactive); for GCUUCAUGAUGAAUCACCUTT against Otulinl, -2.1 (active).
For the sequence GGAUCUGGAGAAGAUGAUGTT against Ret, the z-score was -0.822 (inactive).
For GCCGGAUGAAGGACUUUACTT against Dcc the value was -1.98 (inactive).
Take GGAAAGGAGAAGAGAAAUGTT against Scyl1: the z-score is 1.18 (inactive).
As for GGCCAUGCUGAAAGUAUUUTT against Olfr561, the z-score was -1.46 (inactive).
For the sequence CGCAUACUGUGGAAUAGUUTT against Spag4, the z-score was -1.26 (inactive).
The result for GGCCAAGUUUGACAAGGAATT against Nap1l5 reads 2.32 (active); that for GGAGCUUAAAGUGAGCGGCTT against Lage3, -0.859 (inactive).
For GCGAUGCUGGCAAGUAUGUTT against Robo1 the value was 0.45 (inactive).
